According to PMC4336329 (PLoS ONE, 2015):
Screen size: about 310,000 compounds; about 14,000 (4.5%) showed an effect of 50% or more. Effects have a minus sign here. For the sample, strong results were picked, then their nearest neighbours and some compounds at random.

biological target: human ether-à-go-go-related gene (hERG) potassium channel (human, UniProt Q12809); test: primary screen, population patch clamp on CHO cells stably expressing hERG; higher = less effect of the substance
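Also: peak tail current of the secondary pulse compared with the same well before compound.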

Chain of human ether-à-go-go-related gene (hERG) potassium channel (Q12809 whole entry, looked up): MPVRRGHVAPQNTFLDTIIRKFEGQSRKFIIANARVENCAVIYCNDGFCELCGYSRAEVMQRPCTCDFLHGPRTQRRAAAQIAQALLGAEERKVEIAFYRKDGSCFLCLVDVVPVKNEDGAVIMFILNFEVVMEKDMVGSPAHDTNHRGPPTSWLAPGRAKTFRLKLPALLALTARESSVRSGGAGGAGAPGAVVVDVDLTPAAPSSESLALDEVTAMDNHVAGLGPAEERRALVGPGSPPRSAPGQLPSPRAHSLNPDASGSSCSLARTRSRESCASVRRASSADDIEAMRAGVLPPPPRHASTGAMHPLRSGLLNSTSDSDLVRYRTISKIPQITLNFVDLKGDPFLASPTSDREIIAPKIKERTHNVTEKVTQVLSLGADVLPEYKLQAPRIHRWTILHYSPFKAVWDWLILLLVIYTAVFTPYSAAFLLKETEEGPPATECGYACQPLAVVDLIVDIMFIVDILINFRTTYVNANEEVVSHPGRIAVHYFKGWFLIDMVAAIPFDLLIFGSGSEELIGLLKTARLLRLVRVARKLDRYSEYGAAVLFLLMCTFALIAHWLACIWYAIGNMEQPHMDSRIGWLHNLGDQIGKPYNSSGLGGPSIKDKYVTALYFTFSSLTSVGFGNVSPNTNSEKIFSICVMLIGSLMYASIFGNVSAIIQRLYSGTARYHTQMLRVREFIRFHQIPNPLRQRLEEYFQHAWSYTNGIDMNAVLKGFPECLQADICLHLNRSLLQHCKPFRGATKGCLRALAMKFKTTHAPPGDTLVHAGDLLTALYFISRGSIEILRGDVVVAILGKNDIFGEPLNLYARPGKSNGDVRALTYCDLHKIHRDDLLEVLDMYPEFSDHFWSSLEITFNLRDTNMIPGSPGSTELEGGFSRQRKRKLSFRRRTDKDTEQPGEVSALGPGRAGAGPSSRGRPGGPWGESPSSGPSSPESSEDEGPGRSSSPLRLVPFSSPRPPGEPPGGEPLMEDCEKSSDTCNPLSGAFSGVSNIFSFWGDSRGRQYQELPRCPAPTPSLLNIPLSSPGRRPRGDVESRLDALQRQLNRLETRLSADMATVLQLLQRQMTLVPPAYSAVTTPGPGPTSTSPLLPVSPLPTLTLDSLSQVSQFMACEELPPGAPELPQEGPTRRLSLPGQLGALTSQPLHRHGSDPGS

Compared with O=C(Nc1sc2c(c1C(=O)N1CCOCC1)CCCCC2)c1cccnc1, O=C(Nc1ccc(N2CCOCC2)cc1)c1cccc(S(=O)(=O)N2CCC(Cc3ccccc3)CC2)c1 is lower in “hERG current change (%, negative = inhibition) at 10uM” value: 17% for the first, 2.84% for the second.

First: CCN(CC)S(=O)(=O)c1ccc(N2CCCC2)c(NC(=O)CC(C)(C)C)c1
Second: Cc1ccccc1Cn1cc(S(=O)(=O)CC(=O)N2CCCCC2)c2ccccc21
The “hERG current change (%, negative = inhibition) at 10uM” value of the first is lower: -2.34% for the first, 7.27% for the second.

First: Cc1cc(C(=O)NC(C)c2ccccc2)c2cc(F)ccc2n1 (centres unmarked)
Second: COCCn1c(SCC(=O)c2ccccc2)nc2ccccc2c1=O
The “hERG current change (%, negative = inhibition) at 10uM” value of the first is higher: 3.06% for the first, -12.4% for the second.

Compared with O=C(N/N=C/c1c(Cl)cccc1Cl)c1cccc(F)c1, CCn1c(C)nc2cc(C(=O)NNC(=S)Nc3ccc(F)cc3)ccc21 is higher in “hERG current change (%, negative = inhibition) at 10uM” value: 3.24% for the first, 15.9% for the second.

First: CC/C(C)=N/NC(=O)c1[nH]c2ccc(C)cc2c1-c1ccccc1
Second: O=C(CCc1ccccc1O)N/N=C/c1ccc(Sc2cccc3cccnc23)o1
The “hERG current change (%, negative = inhibition) at 10uM” value of the first is lower: 0.516% for the first, 21.8% for the second.

Compared with CC1CCCN(C(=O)C2CCC(CNc3c(N4CCCCC4)c(=O)c3=O)CC2)C1 (centres unmarked), COCCn1c(SCCN2CCCCC2)nc2ccccc2c1=O is lower in “hERG current change (%, negative = inhibition) at 10uM” value: -8.22% for the first, -78.4% for the second.

First: COC(=O)c1ccc(COc2ccc(C)c(C)c2)o1
Second: COc1ccc(OC)c(NC(=O)Cc2coc3cc(C)cc(C)c23)c1
The “hERG current change (%, negative = inhibition) at 10uM” value of the first is higher: 12.3% for the first, 1.9% for the second.

Going from COc1ccc(-n2c(=O)[nH]c3cc(C(=O)NCCc4ccc(OC)c(OC)c4)ccc3c2=O)c(OC)c1 to C=CCNC(=O)CSc1nc2ccccc2c(=O)n1CCc1ccc(OC)c(OC)c1, the “hERG current change (%, negative = inhibition) at 10uM” value falls from 18.5% to -15.4%.

Compared with C=CCN1C(=O)NC(c2ccc(OC)cc2)(C(F)(F)F)S/C1=C(\C#N)c1nnc(N2CCOCC2)n1-c1ccccc1 (centres unmarked), C=CCN1C(=O)NC(c2ccccc2)(C(F)(F)F)S/C1=C(\C#N)c1nnc(N2CCOCC2)n1-c1ccccc1 (centres unmarked) is higher in “hERG current change (%, negative = inhibition) at 10uM” value: -62.4% for the first, -19.4% for the second.

Going from CN1C(=O)NC(c2ccccc2)(C(F)(F)F)S/C1=C(/C#N)c1nnc(N2CCOCC2)n1-c1ccccc1 (centres unmarked) to O=c1c2ccccc2nc(SCCN2CCOCC2)n1CCc1ccccc1, the “hERG current change (%, negative = inhibition) at 10uM” value rises from -30.3% to -15.4%.

Going from CC1Cc2ccccc2N1C(=S)NC(=O)C1(C)CC1(Cl)Cl (centres unmarked) to COc1ccc(CNC2CCCc3ccccc32)cc1OC.O=C(O)C(=O)O (centres unmarked), the “hERG current change (%, negative = inhibition) at 10uM” value falls from 30.1% to -25.3%.

Compared with CCOc1ccc(CNC2CCCc3ccccc32)cc1.O=C(O)C(=O)O (centres unmarked), O=C(O)C(=O)O.O=[N+]([O-])c1ccc(CNC2CCCc3ccccc32)cc1 (centres unmarked) is higher in “hERG current change (%, negative = inhibition) at 10uM” value: -68.1% for the first, -51.7% for the second.

Compared with COc1ccccc1CNC1CCCc2ccccc21.O=C(O)C(=O)O (centres unmarked), O=[N+]([O-])c1ccccc1CNC1CCCc2ccccc21 (centres unmarked) is higher in “hERG current change (%, negative = inhibition) at 10uM” value: -6.19% for the first, -5.95% for the second.

First: COc1cc(CNC2CCCc3ccccc32)cc(OC)c1OC.O=C(O)C(=O)O (centres unmarked)
Second: COc1ccc(CNC(=O)CN2CCN(c3ccccc3O)CC2)cc1OC
The “hERG current change (%, negative = inhibition) at 10uM” value of the first is lower: -13.9% for the first, 12.6% for the second.

First: COC(=O)C1=C(c2ccc(F)cc2OCc2ccccc2)C[C@@H]2CC[C@H]1N2C(=O)NCc1ccc(OC)c(OC)c1
Second: CCSc1nc2ccccc2c(=O)n1CCc1ccc(OC)c(OC)c1
The “hERG current change (%, negative = inhibition) at 10uM” value of the first is lower: -2.13% for the first, 14.9% for the second.

Going from CCC(=O)N1CCN(C(=O)c2ccccc2)CC1 to Br.CN1CCc2cc(O)c(O)cc2C(c2ccccc2)C1 (centres unmarked), the “hERG current change (%, negative = inhibition) at 10uM” value falls from 1.82% to -13.6%.

Going from O=C(O)C(=O)O.OC(CNCCc1ccc(Cl)cc1Cl)COc1ccccc1 (centres unmarked) to OC(CNCCc1ccc(Cl)cc1)COc1cc(Cl)ccc1Cl (centres unmarked), the “hERG current change (%, negative = inhibition) at 10uM” value falls from -25.7% to -56.6%.

Going from COc1ccc(Cl)cc1NC(=S)NCCc1ccc(S(N)(=O)=O)cc1 to Cc1cc(Cl)ccc1NC(=S)NCCc1ccc(S(N)(=O)=O)cc1, the “hERG current change (%, negative = inhibition) at 10uM” value falls from 5.52% to -16.1%.

First: OC(CNCCc1ccc(Cl)cc1)COCc1ccco1 (centres unmarked)
Second: Cc1cc(Cl)ccc1OCC(O)CNCCc1ccc(S(N)(=O)=O)cc1 (centres unmarked)
The “hERG current change (%, negative = inhibition) at 10uM” value of the first is higher: -44.6% for the first, -67.6% for the second.

Going from CCn1c(=NC(=O)CS(=O)(=O)c2ccc(C)cc2)sc2cccc(OC)c21 to O=C(CSc1nnc(NC(=O)Cc2ccc(F)cc2)s1)NCc1ccco1, the “hERG current change (%, negative = inhibition) at 10uM” value rises from -0.869% to 14.3%.

First: COc1ccc(CCn2c(SCCN3CCCCC3)nc3ccccc3c2=O)cc1OC
Second: O=c1c2ccccc2nc(SCCN2CCCCC2)n1CCc1ccccc1
The “hERG current change (%, negative = inhibition) at 10uM” value of the first is higher: -53.3% for the first, -71.7% for the second.

First: NC(=O)CSc1nc2ccccc2c(=O)n1CCc1ccccc1
Second: COCCn1c(SCCOc2ccccc2)nc2ccccc2c1=O
The “hERG current change (%, negative = inhibition) at 10uM” value of the first is higher: 8.93% for the first, -6.1% for the second.

First: Nc1cc(Nc2ccccc2)c2nonc2c1[N+](=O)[O-]
Second: Cc1ccccc1-n1c(C)cc(/C=N/Nc2ccc([N+](=O)[O-])cn2)c1C
The “hERG current change (%, negative = inhibition) at 10uM” value of the first is lower: 16.3% for the first, 17.4% for the second.

Compared with N#Cc1c(Nc2cccc(F)c2)sc2c(O)cc(=O)[nH]c12, Br.Cc1cccc(C2CN(C)CCc3c2cc(O)c(O)c3Cl)c1 (centres unmarked) is lower in “hERG current change (%, negative = inhibition) at 10uM” value: 27.3% for the first, -51.1% for the second.

Going from Br.Oc1ccc(C2CNCCc3c2cc(O)c(O)c3Cl)cc1 (centres unmarked) to Br.C=CCN1CCc2c(cc(O)c(O)c2Cl)C(c2ccccc2)C1 (centres unmarked), the “hERG current change (%, negative = inhibition) at 10uM” value falls from -3.12% to -41%.

Going from Br.C=CCN1CCc2cc(O)c(O)cc2C(c2ccccc2)C1 (centres unmarked) to CN1CCc2cc(Cl)c(O)cc2[C@@H](c2ccccc2)C1.Cl, the “hERG current change (%, negative = inhibition) at 10uM” value falls from -23.9% to -56%.

Compared with O=[N+]([O-])c1ccc(-c2nc(=S)c3c(o2)CCCC3)cc1, Oc1cccc2ccc(Nc3ccccn3)nc12 is lower in “hERG current change (%, negative = inhibition) at 10uM” value: -6.53% for the first, -53.6% for the second.

First: c1ccc(Nc2ccccn2)nc1
Second: Oc1ccccc1Nc1ccccn1
The “hERG current change (%, negative = inhibition) at 10uM” value of the first is higher: 7.19% for the first, 6.88% for the second.
